From PubChem BioAssay AID1817 (Sanford-Burnham Center for Chemical Genomics, 2009) come the findings set out here.

Hit rate of the full screen: of about 290,000 compounds, about 50 (0.02%) were called active. This excerpt belongs to a sample that is enriched for actives. Potency and affinity values are given separately. A number with no mark means an inactive call.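 Rule for the calls: active = displacement of at least 50% at 20 µM, with a fluorescence ratio check between 0.3 and a set limit; inactive = the rest.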

Chain of E3 ubiquitin-protein ligase SIAH1 (Homo sapiens) (Q8IUQ4 whole entry, looked up): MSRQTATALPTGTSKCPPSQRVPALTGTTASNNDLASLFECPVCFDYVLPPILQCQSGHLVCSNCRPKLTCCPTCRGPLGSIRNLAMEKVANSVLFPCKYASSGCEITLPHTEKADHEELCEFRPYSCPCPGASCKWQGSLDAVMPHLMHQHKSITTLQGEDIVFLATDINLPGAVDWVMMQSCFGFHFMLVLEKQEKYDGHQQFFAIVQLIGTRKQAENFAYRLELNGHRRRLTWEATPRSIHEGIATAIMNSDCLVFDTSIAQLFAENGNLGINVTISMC

The assay has as its target E3 ubiquitin-protein ligase SIAH1 (Homo sapiens) (UniProt Q8IUQ4). In words: blockers of Siah-1 interaction with plectin peptide – biochemical, fluorescence polarization, rhodamine-plectin, uHTS, primary screen (AID 1817).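 Note: plate controls were Siah plus tracer with DMSO for no effect and tracer alone without Siah for full effect.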 Conditions: Siah-1 / rhodamine-plectin peptide fluorescence polarization; at 20 µM; active compounds read high.
`CCCCn1c(NC(=O)c2ccco2)c(C(=O)OCC)c2nc3ccccc3nc21`: the displacement was 4.9%.

Take `CC(C)c1ccc(N2C(=O)NC(=O)/C(=C/C=C/c3ccco3)C2=O)cc1`: the displacement was 51.8% (active).

For the molecule `Cc1ccccc1-n1c(O)c(/C=N/N2CCOCC2)c(=O)[nH]c1=S`, the displacement is 2.7%.

As to `COc1ccc(NC(=O)N2CCC3(CC2)OCCO3)cc1`, the displacement was -2.3%.

As for `Cc1ccc(N2C(=O)NC(=O)/C(=C\C=C\c3ccco3)C2=O)cc1`, the displacement was 12.1%.

For the molecule `Cc1cc(C=O)c(C)n1C1CCCCC1`, the displacement was 2.7%.

Regarding `C=C1C(=O)O[C@H]2C[C@@H](C)[C@@H]3C=CC(=O)[C@@]3(C)C[C@H]12`, the displacement is 12.6%.

Regarding `CCOC(=O)c1c(N)n(CCCOC(=O)c2ccco2)c2nc3ccccc3nc12`, the displacement is 2.6%.

For `COCCCn1c(N)c(C(=O)OCCOC)c2nc3ccccc3nc21`, the displacement was 2.9%.

Regarding `CCCCn1c(NS(=O)(=O)c2ccc(C)cc2)c(C(=O)OCC)c2nc3ccccc3nc21`, the displacement is 34.7%.

As for `CC(C)c1ccc(N2C(=O)NC(=O)/C(=C\C=C\c3ccco3)C2=O)cc1`, the displacement is 14.6%.

`CCOC(=O)c1c(NS(=O)(=O)c2ccccc2)n(CCCOC)c2nc3ccccc3nc12`: the displacement is 67% (active).

In the case of `CCCCCn1c(NC(=O)c2ccco2)c(C(=O)OCC)c2nc3ccccc3nc21`, the displacement is 64.6% (active).

For the molecule `C=C1C(=O)O[C@@H]2C[C@@H](C)[C@H]3C=CC(=O)[C@]3(O)C[C@@H]12`, the displacement is 51.6% (active).

Regarding `CCCC12CN3CCN(C1)CC(CCC)(C3)C2=O`, the displacement was 8.2%.

As to `O=C(O)C1C2CCC(O2)C1C(=O)Nc1ccc(F)c(F)c1` (stereo not given), the displacement is 10.6%.

Regarding `O=C1NC(=S)N(Cc2ccco2)C(=O)/C1=C\c1cccs1`, the displacement is 21.3%.

In the case of `C=C1C(=O)O[C@@H]2C[C@@H](C)[C@@H]3C=CC(=O)[C@@]3(C)[C@@H](O)[C@H]12`, the displacement was 4.7%.

`Cc1cccc(C)c1NC1=NCCCCS1`: the displacement is -1.2%.

For the molecule `O=[N+]([O-])c1ccc(N2CCNCC2)cc1NCc1ccco1`, the displacement was -3.7%.
